This is a sample that favours compounds with a hit; in the whole collection about 2.2% have one here.
APP 5UTR inh: APP translation inhibition; SH-SY5Y APP 5'UTR-luciferase reporter, luminescence; AID 1285; 190,000 tested, 0.82% active; inhibition, % at 2 µM;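 active = inhibition above a set limit, derived from the sample mean plus 3 SD, cut at about 45% in these data; inconclusive = one replicate passes the limit while the other fails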
IEC-6 cytotox: kills IEC-6 intestinal cells in KLF5 counter-screen; IEC-6 cytotoxicity, luminescence viability; 290,000 tested, 0.78% active; AID 1825; inhibition, % at 5 µM; in the data active = inhibition above about 22%;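 also: 0% = plate median of test compound wells and 100% = cytotoxic reference compound wells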
aSyn 5UTR inh: 5' untranslated region of α-synuclein, MLPCN primary screen | alpha-synuclein 5'UTR reporter, inhibitor activity | 300,000 tested, 0.82% active | AID 1813 | inhibition, % (tested at 7.5 µM); in the data active = inhibition above about 60%; inconclusive = no clear call, values can overlap the other calls;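 also: H4 neuroglioblastoma cells stably carrying SNCA 5'UTR luciferase fusion; 0% = DMSO wells and 100% = positive control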
KLF5 inh: suppresses KLF5 promoter-driven expression. DLD-1 KLF5 promoter-luciferase reporter, luminescence. inhibition, % at 5 µM. 290,000 tested, 0.23% active. AID 1700;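 active = inhibition above a per-plate limit of that plate's mean compound inhibition plus 3 SD, cut at about 60% in these data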;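 also: 0% = DMSO wells and 100% = LY294002 at 200 µM; higher means less KLF5 promoter-driven luciferase light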
Ba/F3 V617F tox: lowers viability of Ba/F3 cells expressing EpoR and JAK2V617F; ATP luminescence; inhibition, % at 5.6 µM; 220,000 tested, 1.1% active; AID 1446;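 active = inhibition above the campaign mean plus 3 SD over all tested compounds, cut at about 24% in these data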;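 also: cytokine-independent growth of Ba/F3 cells driven by EpoR plus mutant JAK2; 0% = DMSO-treated cells and 100% = JAK inhibitor I control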
BaF3 parental: counter-screen for JAK2V617F inhibitors: parental Ba/F3 viability inhibitors | CellTiter-Glo ATP luminescence | inhibition, % at 5.6 µM | 220,000 tested, 1.1% active | AID 1486;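 active = inhibition above a per-campaign cutoff, the mean inhibition of all tested compounds plus 3 SD, cut at about 27% in these data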;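 also: 0% = DMSO wells and 100% = JAK Inhibitor I control wells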
* hit, by the source's call.

What do the screens show for `CC1(C)Cc2c(cnn2-c2cccc(F)c2)C(NC(=O)Cn2cccn2)C1` (stereo not given)?
IEC-6 cytotox: -0.6; aSyn 5UTR inh: 20.0; KLF5 inh: -24.3

What do the screens show for `COc1cc(C)c(Cl)cc1S(=O)(=O)NC1CC(C)(C)NC(C)(C)C1`?
APP 5UTR inh: -19.6; IEC-6 cytotox: 0.0; aSyn 5UTR inh: 0.4; KLF5 inh: -12.0; Ba/F3 V617F tox: -0.8; BaF3 parental: 1.8

How did Nc1c(Cl)ncnc1N/N=C/c1ccc2ccccc2n1 do in these assays?
APP 5UTR inh: 66.2*; IEC-6 cytotox: 7.7; KLF5 inh: -16.5; Ba/F3 V617F tox: -0.5; BaF3 parental: 4.6

How did O=C(Cc1n[nH]c(=O)c2ccccc12)OCC(=O)c1ccc(F)c(F)c1 do in these assays?
aSyn 5UTR inh: 1.4

What do the screens show for `O=c1c2c(nc3c(-c4cccc(Br)c4)c[nH]n13)CCCC2`?
APP 5UTR inh: -13.0; IEC-6 cytotox: -6.9; aSyn 5UTR inh: 68.7*; KLF5 inh: -42.6; Ba/F3 V617F tox: -3.1; BaF3 parental: -1.3

Results for CCNc1c(NS(=O)(=O)c2ccc(Cl)s2)c(=O)oc2ccccc12 ?
IEC-6 cytotox: -3.9; aSyn 5UTR inh: -15.5; KLF5 inh: 22.2

What do the screens show for `Cc1cc2oc(C(=O)NCc3ccccc3)cc(=O)c2cc1C`?
IEC-6 cytotox: 21.9*; aSyn 5UTR inh: 12.6; KLF5 inh: -15.7

How did CCOc1ccccc1NC(=O)CN(c1ccc(OC)cc1)S(=O)(=O)c1c(C)noc1C do in these assays?
APP 5UTR inh: 88.8*; IEC-6 cytotox: 2.5; aSyn 5UTR inh: 59.3; KLF5 inh: -5.8; Ba/F3 V617F tox: 78.5*; BaF3 parental: 74.6*

What do the screens show for `Cc1nn(C)c(C(=O)Nc2c(C)nn(Cc3c(F)c(F)c(F)c(F)c3F)c2C)c1Br`?
IEC-6 cytotox: 9.5; KLF5 inh: -23.5

What do the screens show for `COc1cc(Cl)ccc1S(=O)(=O)n1nc(C)cc1C`?
APP 5UTR inh: 8.4; IEC-6 cytotox: 1.8; aSyn 5UTR inh: 28.9; KLF5 inh: -12.6; Ba/F3 V617F tox: -1.6; BaF3 parental: 93.2*

How did CCOc1cc(C(=O)N/N=C(\C)Cc2ccc(OC)cc2)cc(OCC)c1OCC do in these assays?
APP 5UTR inh: 86.5*; IEC-6 cytotox: 0.2; aSyn 5UTR inh: -1.8; KLF5 inh: -2.6; Ba/F3 V617F tox: -2.5; BaF3 parental: 2.5

How did COc1cccc(CNC(=O)c2cc3oc4ccccc4c3n2C)c1OC do in these assays?
APP 5UTR inh: -7.8; IEC-6 cytotox: -0.2; aSyn 5UTR inh: 5.0; KLF5 inh: 1.5; Ba/F3 V617F tox: -1.9; BaF3 parental: 0.6

What do the screens show for `O=C(NC(CSCc1ccccc1)C(=O)N/N=C/c1ccc(O)cc1O)c1ccc([N+](=O)[O-])cc1` (stereo not given)?
APP 5UTR inh: 49.5*; IEC-6 cytotox: 19.9; aSyn 5UTR inh: 83.7*; KLF5 inh: 32.7; Ba/F3 V617F tox: 7.5; BaF3 parental: 9.4

How did O=C1CCCc2nc3c(cc21)C(O)Oc1c-3ccc2ccccc12 (stereo not given) do in these assays?
APP 5UTR inh: -157.4; IEC-6 cytotox: -1.9; aSyn 5UTR inh: -117.7; KLF5 inh: -6.0; Ba/F3 V617F tox: -1.4; BaF3 parental: 6.5

Results for COc1ccc2cc(CCNC(=O)c3ccc(S(=O)(=O)N4CCCC4)cc3)c(=O)[nH]c2c1 ?
IEC-6 cytotox: 2.2; aSyn 5UTR inh: 0.9; KLF5 inh: -14.2

How did O=S(=O)(c1ccccc1)c1nc(-c2cccc(Cl)c2)oc1N1CCOCC1 do in these assays?
IEC-6 cytotox: -3.3; aSyn 5UTR inh: 12.7; KLF5 inh: -30.5

How did CNC(=O)COC(=O)c1ccccc1C(=O)c1ccc(Cl)c([N+](=O)[O-])c1 do in these assays?
APP 5UTR inh: 54.5*; IEC-6 cytotox: -1.9; aSyn 5UTR inh: -19.2; KLF5 inh: -3.7; Ba/F3 V617F tox: 4.3; BaF3 parental: 4.3

What do the screens show for `COc1ccc(-c2cn(-c3ccc(Cl)cc3)c3[n+]2CCCCC3)cc1`?
IEC-6 cytotox: 3.4; aSyn 5UTR inh: 14.9; KLF5 inh: -0.1; Ba/F3 V617F tox: 71.4*; BaF3 parental: 68.0*

Results for COc1cc2c(cc1OC)C(NC(=O)c1ccc(C)cc1)CC2=O (stereo not given) ?
IEC-6 cytotox: -4.8; aSyn 5UTR inh: 5.7; KLF5 inh: -7.7

How did COc1cc(CNc2ccc3[nH]c(=O)[nH]c3c2)ccc1OCc1ccc(Cl)cc1 do in these assays?
IEC-6 cytotox: 3.6; aSyn 5UTR inh: -171.0; KLF5 inh: -98.5

How did CCOC(=O)Cn1cc(C#N)c2cccc(CC)c21 do in these assays?
APP 5UTR inh: 6.6; IEC-6 cytotox: 1.7; aSyn 5UTR inh: 1.0; KLF5 inh: 8.9; Ba/F3 V617F tox: -4.9; BaF3 parental: -1.8

Results for CCOC(=O)N1CCN(Cc2cc(Cl)c3cccnc3c2O)CC1 ?
APP 5UTR inh: 83.3*; IEC-6 cytotox: 14.5; aSyn 5UTR inh: 44.2; KLF5 inh: 41.7; Ba/F3 V617F tox: 2.5; BaF3 parental: 9.6

What do the screens show for `O=C(Nc1nc(-c2ccccn2)cs1)c1ccc([N+](=O)[O-])o1`?
IEC-6 cytotox: -5.0; aSyn 5UTR inh: -32.3; KLF5 inh: 7.0; Ba/F3 V617F tox: 84.3*; BaF3 parental: 88.9*

Results for O=C(NC(=S)NNC(=O)[C@H]1C[C@@H]1c1ccccc1)c1cccc(F)c1 ?
IEC-6 cytotox: 4.4; aSyn 5UTR inh: 67.2*; KLF5 inh: -16.2; Ba/F3 V617F tox: -2.1; BaF3 parental: -4.1

How did Cc1onc(C(=O)Nc2cccnc2Cl)c1[N+](=O)[O-] do in these assays?
APP 5UTR inh: -13.1; IEC-6 cytotox: 7.4; aSyn 5UTR inh: 8.6; KLF5 inh: -35.4; Ba/F3 V617F tox: -1.7; BaF3 parental: 1.9

What do the screens show for `O=C(c1c[nH]c2ccccc12)C(O)C(c1ccccc1)N1CCOCC1` (stereo not given)?
APP 5UTR inh: -6.4; IEC-6 cytotox: -3.3; aSyn 5UTR inh: -13.5; KLF5 inh: -11.0; Ba/F3 V617F tox: -3.8; BaF3 parental: 4.2

What do the screens show for `COC(=O)c1nn(-c2ccc(OC)cc2)c(=O)cc1O`?
APP 5UTR inh: 4.0; IEC-6 cytotox: -0.1; aSyn 5UTR inh: 20.7; KLF5 inh: 9.4; Ba/F3 V617F tox: 0.4; BaF3 parental: 7.0

How did CN(c1ccccc1C(=O)O)S(C)(=O)=O do in these assays?
APP 5UTR inh: -9.4; IEC-6 cytotox: 2.1; aSyn 5UTR inh: -18.4; KLF5 inh: 7.2; Ba/F3 V617F tox: 1.7; BaF3 parental: 5.7

How did Cc1cc(NC(=O)c2ccccc2)c(Cl)cc1N do in these assays?
IEC-6 cytotox: -4.3; aSyn 5UTR inh: 64.0*; KLF5 inh: -4.5; Ba/F3 V617F tox: -4.0; BaF3 parental: -2.5

What do the screens show for `COc1ccc2c(Cn3cnc4cc([N+](=O)[O-])ccc4c3=O)cc(=O)oc2c1`?
IEC-6 cytotox: -1.3; aSyn 5UTR inh: 72.1*; KLF5 inh: 0.8; Ba/F3 V617F tox: -1.9; BaF3 parental: -0.2

Bioassay records from PubChem.
